According to PubChem BioAssay (NCI):
Values joined by “and” are separate entries in the source; they are usually repeats but may differ in a detail not shown here. Equal values may be shown once. About 83,000 compounds went through this panel and 20% of them were active in at least one assay; those are over-represented in the sample as a whole.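 48-hour exposure, single concentration, 96-well plates; percent growth endpoint where 0 means no net growth. Active: below 10.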 Active and inactive are the calls of the source.

What follows are molecules tested on NCI-H322M lung (assay: NCI-60 one-dose screen, 48 h (100 = growth as untreated, 0 = no growth, -100 = all killed)). Conditions: 10 µM unless noted.
In the case of CN(Cc1ccccc1)c1nc(Cl)c(C2CC(c3ccc(F)cc3)=NN2C=O)s1 (stereo not drawn), the growth is reported as 93.1% (inactive). With CCOC(=O)c1ccc(Nc2ncnc3c2cnn3-c2cccc(F)c2)cc1 the growth was 102% (inactive). For Cc1ccc2nc3ccccc3c(NCc3ccc(Cl)cc3)c2c1, the growth was 55.9% (inactive). In the case of O=S(=O)(Nc1cc(Sc2cccc3cccnc23)c(O)c2ccccc12)c1ccc(F)cc1, the growth is reported as 31.7% (inactive). CCCCC1COc2cccc3c2N1C=C/C3=C\C(=O)N(C)c1cccc(Cl)c1 (stereo not drawn) was tested, and the growth was 110% (inactive). Cc1ccc(-c2nc3nc(-c4ccc(Cl)cc4)nc(N4CCCNCC4)c3o2)cc1 was tested, and the growth was 17.4% (inactive). COc1cc(NS(=O)(=O)C(C)C)cc(-c2cc(-c3ccc(N4CCNCC4)cc3)cnc2N)c1 was tested, and the growth was 91% (inactive). With COCCn1cc(-c2csc(-c3cn(C)c4ccc(F)cc34)n2)c2cccnc21 the growth was 75.7% (inactive). With COc1ccc(NC(=O)Nc2ccccc2CNc2nc(Nc3ccc(OCCN4CCCC4)cc3)ncc2Cl)cc1 the growth was 36.5% (inactive). With COc1cc(CNC(=O)CCCC/C=C/C(C)C)ccc1O the growth was 124% (inactive) and 88.7% (inactive). CC(Sc1ccccc1)C(=O)O (stereo not drawn) was tested, and the growth was 109% (inactive). With Cc1ccc(-c2nc3nc(-c4ccccc4)nc(N4CCCNCC4)c3o2)cc1 the growth was -6.9% (active). In the case of CCCCn1c(C(=O)c2c[nH]c3ccccc23)n[nH]c1=S, the growth is reported as 96.7% (inactive). O=C1C(=C(O)c2ccccc2)C(=O)c2ccccc21 was tested, and the growth was 109% (inactive). For COc1ccc(-c2c[nH]c(C(=O)O)c2-c2cc(OC)c(OC)c(OC)c2)cc1, the growth was 47.9% (inactive). In the case of O=C(Nc1ccc2ccccc2c1)c1cc2ccccc2cc1O, the growth is reported as 75.7% (inactive). With N=C(N)SCc1c2ccccc2c(CSC(=N)N)c2ccccc12 the growth was 103% (inactive). NNCCc1ccccc1 was tested, and the growth was 95.2% (inactive). In the case of Brc1ccc(/C=C(/C2=NCCN2)n2ccc3ccccc32)cc1, the growth is reported as 75.7% (inactive). C=C(c1ccc(C(=O)O)cc1)c1cc2c(cc1C)C(C)(C)CCC2(C)C was tested, and the growth was 72% (inactive). In the case of N=C(N)c1ccc(-c2ccc(-c3ccc(Cl)c(Cl)c3)s2)cc1, the growth is reported as -3.21% (active). In the case of C=C(CN1CC=CCC1)[C@@H]1CC[C@]2(COC(C)=O)CC[C@]3(C)[C@H](CC[C@@H]4[C@@]5(C)CC[C@H](O)C(C)(C)[C@@H]5CC[C@]43C)[C@@H]12, the growth is reported as 114% (inactive). In the case of O=[N+]([O-])c1cc(C(F)(F)F)ccc1Sc1ccc(C(F)(F)F)cc1[N+](=O)[O-], the growth is reported as 112% (inactive). With CCn1cc(C(=O)NN=C2CCCC2)c(=O)c2ccc(C)nc21 the growth was 82.4% (inactive). In the case of O=C(Nc1ccc(Cl)c(Cl)c1)Nc1ccc(Cl)c(Cl)c1, the growth is reported as -93.6% (active) and 19.2% (inactive). In the case of Cn1c(=O)c2c(nc(Nc3cc(=O)[nH]c(=O)[nH]3)n2Cc2ccccc2)n(C)c1=O, the growth is reported as 97.9% (inactive). With CCOC(=O)c1c(-c2ccc(OC)cc2)c(C#N)c2c(C#N)c(N)nn2c1N the growth was 80.9% (inactive). For COc1cc(/C=N/NC(=O)CCN2c3ccccc3Sc3ccccc32)cc(OC)c1OC, the growth was 83.2% (inactive). O/N=C(/c1ccccc1)c1ccc2c3c(cccc13)CC2 was tested, and the growth was 106% (inactive) and 102% (inactive). With COc1cc(-c2nc3occn3c2-c2ccnc(NCCCNS(=O)(=O)c3ccc(O)cc3)n2)ccc1F the growth was 113% (inactive). CN(C)c1ccc2nc3ccc(=O)cc-3sc2c1 was tested, and the growth was 49.7% (inactive) and 70% (inactive). With ON=C1CCCCCCCC1 the growth was 96.4% (inactive). In the case of [Cu+].[NH-][C@H]1C[N-]C(=O)[C@H]([C@H]2CCN=C(N)N2)[N-]C(=O)/C(=C\NC(N)=O)[N-]C(=O)[C@H](CNC(=O)C[C@@H](N)CCCN)[N-]C(=O)[C@H](CO)[N-]C1=O, the growth is reported as 106% (inactive). For CC(C)=CCc1cc(O)c(O)c2oc3cc(O)cc(O)c3c(=O)c12, the growth was 75.1% (inactive). Cc1ccc(S(=O)(=O)OC[C@@]2(C)CC[C@]3(C)CC[C@]4(C)C(=CC[C@@H]5[C@@]6(C)CCCNC(C)(C)[C@@H]6CC[C@]54C)[C@@H]3C2)cc1 was tested, and the growth was -87.4% (active). With COc1cc(C=O)ccc1Oc1ccc([N+](=O)[O-])cc1[N+](=O)[O-] the growth was 104% (inactive). For COc1cc2ncnc(Nc3ccc(F)c(Cl)c3)c2cc1OCC(=O)N1CCCCC1, the growth was 29% (inactive). With CCN1C(=S)N(CC)C2C1NC(=S)N2/N=C/C=C/c1ccccc1 (stereo not drawn) the growth was 51.1% (inactive).
